Screening results (PubChem)
This is one part of a sample in which hits are shown more often than they occur.
FECH block: inhibitors of human ferrochelatase; actives 3.3% (n = 20,000); purified FECH, Ni-mesoporphyrin absorbance 550 nm; calls only at 10 µM (by protocol); P22830;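 active = enzyme reaction rate more than 3 SD below the solvent-only control wells on the same plate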;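 note: lower slope than DMSO wells means FECH inhibition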
Target sequence (P22830 whole entry, looked up): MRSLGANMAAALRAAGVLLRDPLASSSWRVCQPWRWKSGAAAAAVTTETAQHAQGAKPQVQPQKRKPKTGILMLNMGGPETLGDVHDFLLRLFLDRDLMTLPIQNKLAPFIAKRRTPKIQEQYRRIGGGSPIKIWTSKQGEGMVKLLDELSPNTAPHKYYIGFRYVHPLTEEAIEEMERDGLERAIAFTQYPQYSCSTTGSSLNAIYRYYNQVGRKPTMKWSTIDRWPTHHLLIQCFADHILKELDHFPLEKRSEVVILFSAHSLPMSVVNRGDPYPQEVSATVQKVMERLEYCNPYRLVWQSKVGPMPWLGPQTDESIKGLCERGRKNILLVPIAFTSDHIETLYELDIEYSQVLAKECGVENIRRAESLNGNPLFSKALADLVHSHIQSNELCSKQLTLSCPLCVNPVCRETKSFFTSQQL
* hit, by the source's call; i = inactive; + = active, no number.

SMILES	FECH block
Cc1ccnc(-n2cc(C3=CCN(CC(=O)Nc4ccn(C)n4)CC3)cn2)c1	i
Cc1nc(C)c2c(n1)OC(CN1CCC3(CC1)C(=O)Nc1ccccc13)C2 (stereo not drawn)	i
Cc1[nH]c(=O)[nH]c(=O)c1CC(=O)N1CCN(C)C2(CCN(C)CC2)C1	i
O=S1(=O)N(Cc2ccc(Cl)cc2)CCCN1Cc1ccccc1Cl	+
Cc1ccc(C)c(CN2CCCN(Cc3ccccc3)S2(=O)=O)c1	i
